Measurements taken from PubChem BioAssay AID2685 (National Center for Advancing Translational Sciences (NCATS), 2010).
In all, about 320,000 compounds went through this assay and about 2,100 (0.66%) were called active. Inconclusive results (about 53%) are left out. Calls follow the shape of the dose curve; as a rule, active = well fitted inhibition curve with a large enough effect in the signal ratio, with a control signal flat (not every such curve was filed as active); inconclusive = small, poorly fitted or top-dose-only effect, or effect the other way, or a change in a side signal; inactive = flat fitted curve, though single readings scatter; the % refers to the signal ratio. Many of the other results were omitted from the sample, so actives are more common in it than they were.

Test: qHTS Assay for Lipid Storage Modulators in Drosophila S3 Cells;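 as to cell number change: cells counted by Cell Tracker Red CMTPX staining in the red channel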
Settings: BODIPY lipid droplet fluorescence, 18-24 h, cells fed with added oleic acid; cell number change: measured here: cell count max response; series mostly up to 46.1 µM
In short: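 Laser-scanning cytometry quantifies lipid droplet accumulation (500–530 nm total intensity; droplet/cell object ratio) in oleic acid-fed (400 uM added) Drosophila S3 cells treated with a concentration series. 20 uM Triacsin C defined 100% inhibition.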
Potency is read from the fitted curve at half-maximal effect.

SMILES	Potency	cell number change [%]
Cn1c(O)c(C=NC2CCN(Cc3ccccc3)CC2)c(=O)n(C)c1=O	inactive	0.664
Cc1cc(O)c2c(c1)C(=O)C13C(=C2O)C(=O)[C@H]2[C@@H](O)[C@@H]1[C@H]1[C@H](O)[C@@H]3C(=O)C3=C(O)c4c(O)cc(C)cc4C(=O)C312 (stereo partly specified)	9.2 µM (active)	19.8
CC(=NC1CCN(Cc2ccccc2)CC1)c1c(O)n(C)c(=O)n(C)c1=O	29.1 µM (active)	4.54
CCC12CN3CCN(CC(C3)/C1=N\O)C2	inactive	-11.3
CC(c1ccccc1)(c1ccccc1)c1ccncc1	inactive	6.39
CCCCCCn1c(=O)c(C(=O)Nc2ccncc2)c(O)c2ccccc21	inactive	15.2
CCCCn1c(=O)c(C(=O)NCCc2ccccc2)c(O)c2ccccc21	inactive	-5.77
ClC(Cl)(Cl)c1ccccc1	0.58 µM (active)	2.26
CC(C)C12CN3CCN(CC(C3)/C1=N\O)C2	6.51 µM (active)	-1.85
Cc1cc(OCC(=O)NCc2ccncc2)c2c3c(c(=O)oc2c1)CCC3	inactive	-10.8
Cc1cc(OCC(=O)NCC(O)c2ccccc2)c2c3c(c(=O)oc2c1)CCC3 (stereo unspecified)	20.6 µM (active)	-16.3
N#Cc1ccc(Cn2cc(C=O)c3ccccc32)cc1	inactive	15.7
O=C1NC(=O)N(c2ccc3c(c2)OCO3)C(=O)/C1=C\c1ccsc1	inactive	-1.9
Cc1ccc(N)c(C(=O)c2ccccc2)c1	inactive	-2.37
CNC(=S)N1CCN(CCN=Cc2c(O)n(-c3ccc(C)cc3)c(=S)[nH]c2=O)CC1	inactive	1
COc1ccc(C(=O)N2CCCC2=O)cc1	inactive	11.9
C=CCn1c(O)c(C(C)=NC2CCN(Cc3ccccc3)CC2)c(=O)[nH]c1=O	inactive	4.94
COC1CCCCC1NCCc1ccccc1 (stereo unspecified)	inactive	-9.24
O=C(COc1ccccc1Cl)N1CCCC(N2CCN(c3ccc(F)cc3)CC2)C1 (stereo unspecified)	inactive	-2.12
CCN1C[C@]2(C)CC[C@H](O)[C@]34C1[C@H](C[C@H]23)[C@@]1(O)C[C@H](OC)[C@H]2C[C@@H]4[C@@H]1C2O (stereo partly specified)	inactive	-19.2
Cc1cc(NCCN)nc2ccccc12	inactive	15.7
CCCCn1c(O)c(C(C)=NCCCN(CC)CC)c(=O)[nH]c1=O	23.1 µM (active)	-0.0737
CC12CN3CCN(CC(C3)/C1=N/NC(N)=O)C2	inactive	0.944
CCCCOC(=O)C1=C(N)OC2=C(C(=O)CC(C)(C)C2)[C@]12C(=O)N(C)c1ccccc12	inactive	-14.5
C=CCn1c(O)c(C(C)=NCc2ccc3c(c2)OCO3)c(=O)[nH]c1=O	inactive	5.5
COc1ccc(C(=O)C(C)(C)NO)cc1	3.26 µM (active)	-1.48
CC(=O)c1cc(C(C)=O)c(C)[n+](C)c1C	inactive	12.6
C/C(=N\NC(=S)Nc1ccccc1)c1c(O)n(C)c(=O)n(C)c1=O	inactive	–
Cc1cc(OC(C)C(=O)NCC(O)c2ccccc2)c2c3c(c(=O)oc2c1)CCC3 (stereo unspecified)	inactive	–
